SMILES strings stand for the structures. Where “and” joins values, the source holds several entries; their conditions need not be identical. Identical values can stand only once. Inconclusive results are not listed. More than one record can exist for a structure, and the calls need not agree. Calls of active or inactive are those of the source. Calls follow the shape of the dose curve; as a rule, active = well fitted curve in the direction sought with a large enough effect; inconclusive = small, poorly fitted or top-dose-only effect, or another doubt; inactive = no such curve, though single readings can be large; an effect the other way counts as inactive or inconclusive.

Assay [1] has as its system CRL-7250. The assay can be described thus: Cytotoxic Profiling of Annotated Libraries Using Quantitative High-Throughput Screening (AID 1296008). Also: nearly all actives have a fitted effect of over 60% in size. Also: potency is read from the fitted curve at half-maximal effect. As to max response: % is scaled to controls: 0 for no effect and ±100 for the full control effect. Conditions: Five cell lines viability, CellTiter-Glo ATP luminescence, 48-72 h; max response: stronger effect = lower value. In a few lines: (§1)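 Cytotoxicity was measured as CellTiter-Glo ATP luminescence, read after 10 min at room temperature. Compound treatment of the cells lasted 48 or 72 hr at 37 degrees Celsius in a qHTS format.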

The subject of assay [2] is HEK293. The assay is described as above. As to conditions: Five cell lines viability, CellTiter-Glo ATP luminescence, 48-72 h; max response: stronger effect = lower value. Put shortly:
as §1

The subject of assay [3] is HaCat. Described as above. Conditions: Five cell lines viability, CellTiter-Glo ATP luminescence, 48-72 h; max response: stronger effect = lower value. In a few lines:
as §1

For assay [4], the system named is KB-3-1. The description is as above. As to conditions: Five cell lines viability, CellTiter-Glo ATP luminescence, 48-72 h; max response: stronger effect = lower value. Put shortly: as §1
Assay [5] concerns NIH3T3. The description is as above. As to conditions: Five cell lines viability, CellTiter-Glo ATP luminescence, 48-72 h; max response: stronger effect = lower value. Put shortly: as §1
Assay [6] relates to HACAT. Description: qHTS assay to identify novel small-molecules to repurpose for Merkel cell carcinoma treatment (AID 1296009). Also: nearly all actives have a fitted effect of over 60% in size. Also: potency is read from the fitted curve at half-maximal effect. As to conditions: MCC and control cell lines, CellTiter-Glo viability, 72 h; at 44.8 µM (top of the series) unless noted. Put shortly:
(§2)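 After compound transfer in DMSO, plates were kept 72 hr at 37 degree celsius. Luminescent ATP signal from CellTiter-Glo served as viability measure, normalized against DMSO and no-cell controls.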

In assay [7] the test system is MCC-13. The assay is described as above. As to conditions: MCC and control cell lines, CellTiter-Glo viability, 72 h; series mostly up to 46 µM. In a few lines: as §2
In assay [8] the test system is MCC-26. The assay is described as above. As to conditions: MCC and control cell lines, CellTiter-Glo viability, 72 h; series mostly up to 46 µM. Put shortly: as §2
Assay [9] relates to MKL-1. The description is as above. Conditions: MCC and control cell lines, CellTiter-Glo viability, 72 h; series mostly up to 46 µM. In a few lines:
as §2

In assay [10] the test system is MKL-2. The assay is described as above. As to conditions: MCC and control cell lines, CellTiter-Glo viability, 72 h; series mostly up to 46 µM. In a few lines:
as §2

The subject of assay [11] is NIH3T3. The description is as above. Conditions: MCC and control cell lines, CellTiter-Glo viability, 72 h; at 44.8 µM (top of the series) unless noted. In a few lines: as §2
Assay [12] deals with UISO. The description is as above. Conditions: MCC and control cell lines, CellTiter-Glo viability, 72 h; series mostly up to 46 µM. In a few lines: as §2
Assay [13] relates to WaGa. Described as above. As to conditions: MCC and control cell lines, CellTiter-Glo viability, 72 h; series mostly up to 46 µM. Put shortly:
as §2

Assay [14] has as its system C33A. The assay can be described thus: Primary qHTS to identify gynecologic anti-cancer compounds using libraries of approved drugs and bioactive compounds (AID 1345084). Also: % is scaled to controls: 0 for no effect and ±100 for the full control effect; nearly all actives have a fitted effect of over 55% in size. Conditions: Gynecologic cancer cell panel viability, ATPlite luminescence, 48 h; series mostly up to 57.5 µM. Put shortly:
(§3)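 ATP-based viability (ATPlite), 1,000 cells/well, 16 h pre-incubation, 48 h compound at 37 C, 5% CO2, 15 min RT before read.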

Assay [15] concerns CAOV3. The description is as above. As to conditions: Gynecologic cancer cell panel viability, ATPlite luminescence, 48 h; series mostly up to 57.5 µM. In a few lines: as §3
Assay [16] has as its system CASKI. The description is as above. Conditions: Gynecologic cancer cell panel viability, ATPlite luminescence, 48 h; series mostly up to 57.5 µM. Put shortly:
as §3

Assay [17] deals with Es-2. The assay is described as above. Conditions: Gynecologic cancer cell panel viability, ATPlite luminescence, 48 h; series mostly up to 57.5 µM. In a few lines:
as §3

For assay [18], the system named is W2. Description: qHTS profiling for inhibitors of Plasmodium falciparum proliferation (AID 504749). Also: nearly all actives have a fitted effect of over 60% in size. Also: potency is read from the fitted curve at half-maximal effect. Conditions: P. falciparum in erythrocytes, SYBR Green DNA, 72 h; series mostly up to 28.7 µM. Put shortly: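 Three-day growth assay of blood-stage parasites in erythrocytes (0.3% parasitemia, 2.5% hematocrit) at 37 C, 5% CO2, quantified by SYBR Green DNA staining after overnight detergent lysis.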

Assay [19] deals with HEK293T. Description: qHTS assay to identify novel small-molecules to repurpose for Merkel cell carcinoma treatment (AID 1296009). Also: nearly all actives have a fitted effect of over 60% in size. Also: potency is read from the fitted curve at half-maximal effect. Conditions: MCC and control cell lines, CellTiter-Glo viability, 72 h; at 44.8 µM (top of the series) unless noted. Put shortly:
as §2

For assay [20], the system named is HeLa. Description: Primary qHTS to identify gynecologic anti-cancer compounds using libraries of approved drugs and bioactive compounds (AID 1345084). Also: % is scaled to controls: 0 for no effect and ±100 for the full control effect; nearly all actives have a fitted effect of over 55% in size. Conditions: Gynecologic cancer cell panel viability, ATPlite luminescence, 48 h; series mostly up to 57.5 µM. In a few lines:
as §3

As for `CN(C)CCc1c[nH]c2ccc(C[C@H]3COC(=O)N3)cc12`, the max response is -10.2% (inactive) in assay [1]; 4.33% (inactive) and -3.7% (inactive) in assay [2]; 4.23% (inactive) in assay [3]; 7.3% (inactive) and 1.82% (inactive) in assay [4]; -0.145% (inactive) in [5]. For the same compound, the outcome in assay [1], in assay [3], in [5], in assay [6] and in assay [11] was inactive. Moreover, the Potency in [2] is 4.18 µM (active); in assay [3], 14.8 µM (active); in [5], 10.5 µM (active). Further, the Potency entry in assay [7], in [8], in assay [9], in [10], in [12] and in assay [13] was “inactive” each time. Further, the Potency result in assay [14], in assay [15], in assay [16] and in assay [17] was “inactive” throughout.
Take `CN(Cc1cc(Br)cc(Br)c1N)C1CCCCC1`: in assay [18], the Potency was 4.26 µM (active). In addition, the max response in [1] is 1.14% (inactive); in assay [3], 3.33% (inactive); in assay [4], 2.85% (inactive) and 5.96% (inactive); in assay [5], 1.21% (inactive). In addition, the outcome in [1], in assay [2], in [3], in assay [5], in assay [6] and in assay [19] was inactive. For the same compound, the compound was called inactive in assay [11]. The Potency entry in [7], in [9], in assay [10], in assay [12], in assay [13] and in assay [14] was “inactive” in each case. Moreover, the Potency entry in [15], in assay [16], in assay [17] and in assay [20] was “inactive” in each case.
For the compound `COc1cc([C@@H]2c3cc4c(cc3[C@H](O)[C@H]3COC(=O)[C@H]23)OCO4)cc(OC)c1OC`, the Potency was 1.69 µM (active) in assay [18]; 0.0299 µM (active) in [1]; 0.0422 µM (active) in assay [2]; 32.6 nM (active) and 0.8 nM (active) in assay [4]; 94.4 nM (active) and 2.6 nM (active) in [7]; 0.0132 µM (active) in assay [10]. Besides, the Potency in assay [13] was 47.3 nM (active) and inactive. For the same compound, the max response in [1] was -103% (inactive); in [2] it was -87.1% (inactive). Also, the call in assay [3] and in assay [6] was inactive. The Potency entry in assay [9] and in assay [15] was “inactive” each time.
`Nc1nc(F)nc2c1ncn2[C@@H]1O[C@H](CO)[C@@H](O)[C@@H]1O`: the Potency in [1] was 0.332 µM (active); in [2] it was 0.662 µM (active); in assay [4], 820 nM (active) and 1.3 µM (active) and 1.18 µM (active); in assay [7], 2.35 µM (active); in assay [9], 16.8 µM (active); in [12], 13.3 µM (active) and 935 nM (active). In addition, the Potency in assay [13] was 10.6 µM (active) and 935 nM (active). In addition, the max response in assay [1] was -19.1% (inactive); in assay [2] it was -7.93% (inactive); in [3], -5.85% (inactive). In [4], the call was inactive. Further, the Potency result in [15] and in [16] was “inactive” in each case.
`CC(C(=O)O)c1ccc2c(c1)CC(=O)c1ccccc1S2` (configuration not stated): the max response in [1] is -3.49% (inactive) and 3.11% (inactive); in [2] it was -0.0676% (inactive) and -6.42% (inactive) and 0.0288% (inactive); in assay [3], -2.2% (inactive) and 1.58% (inactive); in assay [4], -3.77% (inactive); in assay [5], 4.16% (inactive) and -0.0725% (inactive). For the same compound, the compound was called inactive in assay [1], in assay [3], in [4], in assay [5], in assay [6] and in assay [11]. Further, the Potency result in [7], in assay [8], in assay [9], in assay [10], in [12] and in [13] was “inactive” throughout. The Potency entry in [14], in assay [15], in assay [16], in assay [17] and in assay [20] was “inactive” throughout.
As for `NS(=O)(=O)c1cc2c(cc1Cl)NC(C(Cl)Cl)NS2(=O)=O` (configuration not stated), the max response in assay [1] is -3.96% (inactive); in assay [2], -0.123% (inactive); in [3], -16.1% (inactive); in assay [4], 9.97% (inactive); in assay [5], 3.32% (inactive) and -1.25% (inactive). Besides, the call in assay [1], in assay [2], in assay [3], in assay [4], in [6] and in assay [19] was inactive. The Potency entry in [7], in assay [8], in [9], in assay [10], in [12] and in assay [13] was “inactive” in each case. The Potency result in assay [14], in [15], in [16] and in [17] was “inactive” in each case.
As to `CCC(C)(C)c1ccc(CC(C)CN2C[C@@H](C)O[C@@H](C)C2)cc1` (some centres not stated), the max response is 0.576% (inactive) in assay [1]; -0.508% (inactive) and -3.77% (inactive) in [2]; 0.53% (inactive) and -5.13% (inactive) in assay [4]; 3.97% (inactive) and -6% (inactive) in assay [5]. Moreover, the compound was classed as inactive in [1], in assay [3] and in [6]. Besides, the Potency result in assay [7], in assay [8], in assay [9], in assay [10], in assay [12] and in [13] was “inactive” each time. For the same compound, the Potency entry in [14], in assay [15], in [16] and in assay [17] was “inactive” in each case.
Turning to `S=P(N1CC1)(N1CC1)N1CC1`, the Potency result in [18], in assay [7], in assay [8], in assay [9], in assay [10] and in assay [12] was “inactive” throughout. In addition, the Potency entry in assay [13], in assay [14], in assay [15] and in assay [17] was “inactive” in each case. Also, the max response was -10.3% (inactive) in assay [1]; 19% (inactive) and 33.9% (inactive) and 9.73% (inactive) in [4]; -7.91% (inactive) in assay [5]. For the same compound, the compound was classed as inactive in [1] and in assay [3]. Also, the Potency in [2] is 22.8 µM (active). Besides, the outcome in [6] was “inactive [at 92 µM]”.
Take `O=c1cc(O)c(Cl)c[nH]1`: the Potency result in assay [18], in [7], in [8], in assay [9], in assay [10] and in assay [12] was “inactive” throughout. Besides, the Potency result in [14], in [15], in assay [16] and in assay [17] was “inactive” throughout. Moreover, the max response in [1] is -3.23% (inactive); in [2], 3.54% (inactive) and 0.705% (inactive); in [3], -15.6% (inactive); in [4] it was 2.19% (inactive); in assay [5], 2.08% (inactive). In addition, the call in [1], in assay [3], in assay [5], in assay [6] and in assay [11] was inactive. In addition, in assay [13], the Potency entry was “inactive and 8.33 µM (active)”.
For the compound `O=C(O)c1cccnc1`, the figures for the Potency in assay [1] and in [2] were 16.6 µM (active) and 2.64 µM (active), respectively. The max response in assay [1] is 0.94% (inactive); in assay [2], -12.4% (inactive); in assay [3] it was -6.32% (inactive); in assay [4] it was 23.8% (inactive) and 4.59% (inactive); in assay [5], -0.396% (inactive) and 0.818% (inactive). The Potency entry in assay [7], in assay [8], in assay [9], in assay [10], in assay [12] and in assay [13] was “inactive” in each case. In addition, the Potency entry in assay [14], in assay [15], in assay [16], in assay [17] and in [20] was “inactive” throughout.
